Experimental data published in publication PMC11006913.
Positions count from the first letter of the chain named.

How the values were obtained:
Experiment in all cases: PBM; 200 nM protein, PBS
Conditions in all cases: dsDNA, one strand shown
[1] = target: T1, SIX6 (Homo sapiens, UniProt O95475 114-200, L167I)
T1 sequence: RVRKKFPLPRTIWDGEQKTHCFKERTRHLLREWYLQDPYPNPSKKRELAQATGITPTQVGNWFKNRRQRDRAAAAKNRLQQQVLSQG

[2] = target: T2, SIX6 (Homo sapiens, UniProt O95475 114-200, L143V)
T2 sequence: T1 sequence with L30V, I54L

[3] = target: T3, SIX6 (Homo sapiens, UniProt O95475 114-200, H141N)
T3 sequence: T1 sequence with H28N, I54L

[4] = target: T4, SIX6 (Homo sapiens, UniProt O95475 114-200, T165P)
T4 sequence: T1 sequence with T52P, I54L

[5] = target: T5, SIX6 (Homo sapiens, UniProt O95475 114-200, L167M)
T5 sequence: T1 sequence with I54M

[6] = target: T6, SIX6 (Homo sapiens, UniProt O95475 114-200, L143M)
T6 sequence: T1 sequence with L30M, I54L

[7] = target: T7, SIX6 (Homo sapiens, UniProt O95475 114-200, L143I)
T7 sequence: T1 sequence with L30I, I54L

[8] = target: HOXB6 (Homo sapiens, UniProt P17509 132-218, K202E)
[9] = target: T8, SIX6 (Homo sapiens, UniProt O95475 114-200, T165G)
T8 sequence: T1 sequence with T52G, I54L

[10] = target: T9, SIX6 (Homo sapiens, UniProt O95475 114-200, T139Q)
T9 sequence: T1 sequence with T26Q, I54L

[11] = target: T10, SIX6 (Homo sapiens, UniProt O95475 114-200, T165A)
T10 sequence: T1 sequence with T52A, I54L

[12] = target: T11, SIX6 (Homo sapiens, UniProt O95475 114-200, L167V)
T11 sequence: T1 sequence with I54V

[13] = target: T12, SIX6 (Homo sapiens, UniProt O95475 114-200)
T12 sequence: T1 sequence with I54L

[14] = target: T13, SIX6 (Homo sapiens, UniProt O95475 114-200, T165I)
T13 sequence: T1 sequence with T52I, I54L

[15] = target: ALX3 (Homo sapiens, UniProt O95076 139-225, N203Q)
[16] = target: ALX3 (Homo sapiens, UniProt O95076 139-225, N203S)
[17] = target: HOXC9 (Homo sapiens, UniProt P31274 178-260, R222W)
HOXC9, sequence (P31274 178-260 R222W): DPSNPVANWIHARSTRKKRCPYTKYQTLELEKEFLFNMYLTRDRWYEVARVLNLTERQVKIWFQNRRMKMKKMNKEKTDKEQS

ALX3 (Homo sapiens, UniProt O95076 139-225, N203S), sequence (O95076 139-225 N203S): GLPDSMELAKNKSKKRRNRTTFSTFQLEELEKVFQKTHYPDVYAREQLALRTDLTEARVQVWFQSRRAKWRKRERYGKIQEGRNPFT
ALX3 (Homo sapiens, UniProt O95076 139-225, N203Q), sequence (O95076 139-225 N203Q): as the sequence (O95076 139-225 N203S) above, with S65Q counted along it
HOXB6, sequence (P17509 132-218 K202E): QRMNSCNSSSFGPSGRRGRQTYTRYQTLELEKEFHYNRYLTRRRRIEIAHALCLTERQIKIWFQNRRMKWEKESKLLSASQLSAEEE

Sequence	binding signal [1]	binding signal [2]	binding signal [3]	binding signal [4]	binding signal [5]	binding signal [6]	binding signal [7]	binding signal [8]	binding signal [9]	binding signal [10]	binding signal [11]	binding signal [12]	binding signal [13]	binding signal [14]	binding signal [15]	binding signal [16]	binding signal [17]
CTCGGGCC	9.05 upbm affinity estimate (log intensity, higher = more binding, comparable within an allelic series)	8.95 upbm affinity estimate (log intensity, higher = more binding, comparable within an allelic series)	9.05 upbm affinity estimate (log intensity, higher = more binding, comparable within an allelic series)	9.01 upbm affinity estimate (log intensity, higher = more binding, comparable within an allelic series)	8.95 upbm affinity estimate (log intensity, higher = more binding, comparable within an allelic series)	9.01 upbm affinity estimate (log intensity, higher = more binding, comparable within an allelic series)	9.02 upbm affinity estimate (log intensity, higher = more binding, comparable within an allelic series)	8.97 upbm affinity estimate (log intensity, higher = more binding, comparable within an allelic series)	9.14 upbm affinity estimate (log intensity, higher = more binding, comparable within an allelic series)	9.13 upbm affinity estimate (log intensity, higher = more binding, comparable within an allelic series)	9.09 upbm affinity estimate (log intensity, higher = more binding, comparable within an allelic series)	9.03 upbm affinity estimate (log intensity, higher = more binding, comparable within an allelic series)	9.02 upbm affinity estimate (log intensity, higher = more binding, comparable within an allelic series)	9.02 upbm affinity estimate (log intensity, higher = more binding, comparable within an allelic series)	–	–	–
CAGGCCCG	8.93 upbm affinity estimate (log intensity, higher = more binding, comparable within an allelic series)	8.77 upbm affinity estimate (log intensity, higher = more binding, comparable within an allelic series)	8.88 upbm affinity estimate (log intensity, higher = more binding, comparable within an allelic series)	8.76 upbm affinity estimate (log intensity, higher = more binding, comparable within an allelic series)	8.82 upbm affinity estimate (log intensity, higher = more binding, comparable within an allelic series)	8.79 upbm affinity estimate (log intensity, higher = more binding, comparable within an allelic series)	8.85 upbm affinity estimate (log intensity, higher = more binding, comparable within an allelic series)	–	8.97 upbm affinity estimate (log intensity, higher = more binding, comparable within an allelic series)	9.09 upbm affinity estimate (log intensity, higher = more binding, comparable within an allelic series)	8.92 upbm affinity estimate (log intensity, higher = more binding, comparable within an allelic series)	8.87 upbm affinity estimate (log intensity, higher = more binding, comparable within an allelic series)	8.81 upbm affinity estimate (log intensity, higher = more binding, comparable within an allelic series)	8.93 upbm affinity estimate (log intensity, higher = more binding, comparable within an allelic series)	–	–	–
CCACCCGC	9.19 upbm affinity estimate (log intensity, higher = more binding, comparable within an allelic series)	9.01 upbm affinity estimate (log intensity, higher = more binding, comparable within an allelic series)	9.2 upbm affinity estimate (log intensity, higher = more binding, comparable within an allelic series)	9.04 upbm affinity estimate (log intensity, higher = more binding, comparable within an allelic series)	9.21 upbm affinity estimate (log intensity, higher = more binding, comparable within an allelic series)	9.22 upbm affinity estimate (log intensity, higher = more binding, comparable within an allelic series)	9.08 upbm affinity estimate (log intensity, higher = more binding, comparable within an allelic series)	–	9.26 upbm affinity estimate (log intensity, higher = more binding, comparable within an allelic series)	9.36 upbm affinity estimate (log intensity, higher = more binding, comparable within an allelic series)	9.23 upbm affinity estimate (log intensity, higher = more binding, comparable within an allelic series)	9.16 upbm affinity estimate (log intensity, higher = more binding, comparable within an allelic series)	9.18 upbm affinity estimate (log intensity, higher = more binding, comparable within an allelic series)	9.15 upbm affinity estimate (log intensity, higher = more binding, comparable within an allelic series)	–	–	–
CGTCGCGC	9.07 upbm affinity estimate (log intensity, higher = more binding, comparable within an allelic series)	9.04 upbm affinity estimate (log intensity, higher = more binding, comparable within an allelic series)	9.11 upbm affinity estimate (log intensity, higher = more binding, comparable within an allelic series)	9.07 upbm affinity estimate (log intensity, higher = more binding, comparable within an allelic series)	9 upbm affinity estimate (log intensity, higher = more binding, comparable within an allelic series)	9.11 upbm affinity estimate (log intensity, higher = more binding, comparable within an allelic series)	9.05 upbm affinity estimate (log intensity, higher = more binding, comparable within an allelic series)	–	9.08 upbm affinity estimate (log intensity, higher = more binding, comparable within an allelic series)	9.27 upbm affinity estimate (log intensity, higher = more binding, comparable within an allelic series)	9.17 upbm affinity estimate (log intensity, higher = more binding, comparable within an allelic series)	8.92 upbm affinity estimate (log intensity, higher = more binding, comparable within an allelic series)	9.06 upbm affinity estimate (log intensity, higher = more binding, comparable within an allelic series)	8.97 upbm affinity estimate (log intensity, higher = more binding, comparable within an allelic series)	7.76 upbm affinity estimate (log intensity, higher = more binding, comparable within an allelic series)	7.8 upbm affinity estimate (log intensity, higher = more binding, comparable within an allelic series)	–
GGCGGACC	8.97 upbm affinity estimate (log intensity, higher = more binding, comparable within an allelic series)	8.88 upbm affinity estimate (log intensity, higher = more binding, comparable within an allelic series)	9.01 upbm affinity estimate (log intensity, higher = more binding, comparable within an allelic series)	8.96 upbm affinity estimate (log intensity, higher = more binding, comparable within an allelic series)	8.9 upbm affinity estimate (log intensity, higher = more binding, comparable within an allelic series)	8.83 upbm affinity estimate (log intensity, higher = more binding, comparable within an allelic series)	8.88 upbm affinity estimate (log intensity, higher = more binding, comparable within an allelic series)	–	8.99 upbm affinity estimate (log intensity, higher = more binding, comparable within an allelic series)	8.91 upbm affinity estimate (log intensity, higher = more binding, comparable within an allelic series)	8.99 upbm affinity estimate (log intensity, higher = more binding, comparable within an allelic series)	8.82 upbm affinity estimate (log intensity, higher = more binding, comparable within an allelic series)	8.92 upbm affinity estimate (log intensity, higher = more binding, comparable within an allelic series)	8.89 upbm affinity estimate (log intensity, higher = more binding, comparable within an allelic series)	7.72 upbm affinity estimate (log intensity, higher = more binding, comparable within an allelic series)	7.67 upbm affinity estimate (log intensity, higher = more binding, comparable within an allelic series)	–
CGGGCCGC	9.03 upbm affinity estimate (log intensity, higher = more binding, comparable within an allelic series)	8.81 upbm affinity estimate (log intensity, higher = more binding, comparable within an allelic series)	9.05 upbm affinity estimate (log intensity, higher = more binding, comparable within an allelic series)	8.75 upbm affinity estimate (log intensity, higher = more binding, comparable within an allelic series)	8.94 upbm affinity estimate (log intensity, higher = more binding, comparable within an allelic series)	8.95 upbm affinity estimate (log intensity, higher = more binding, comparable within an allelic series)	8.91 upbm affinity estimate (log intensity, higher = more binding, comparable within an allelic series)	–	8.87 upbm affinity estimate (log intensity, higher = more binding, comparable within an allelic series)	8.94 upbm affinity estimate (log intensity, higher = more binding, comparable within an allelic series)	9.01 upbm affinity estimate (log intensity, higher = more binding, comparable within an allelic series)	8.94 upbm affinity estimate (log intensity, higher = more binding, comparable within an allelic series)	9.02 upbm affinity estimate (log intensity, higher = more binding, comparable within an allelic series)	8.91 upbm affinity estimate (log intensity, higher = more binding, comparable within an allelic series)	–	–	–
CCAGACGG	8.98 upbm affinity estimate (log intensity, higher = more binding, comparable within an allelic series)	8.84 upbm affinity estimate (log intensity, higher = more binding, comparable within an allelic series)	8.93 upbm affinity estimate (log intensity, higher = more binding, comparable within an allelic series)	8.91 upbm affinity estimate (log intensity, higher = more binding, comparable within an allelic series)	9.05 upbm affinity estimate (log intensity, higher = more binding, comparable within an allelic series)	9.07 upbm affinity estimate (log intensity, higher = more binding, comparable within an allelic series)	8.95 upbm affinity estimate (log intensity, higher = more binding, comparable within an allelic series)	–	9.01 upbm affinity estimate (log intensity, higher = more binding, comparable within an allelic series)	9.12 upbm affinity estimate (log intensity, higher = more binding, comparable within an allelic series)	8.94 upbm affinity estimate (log intensity, higher = more binding, comparable within an allelic series)	9.01 upbm affinity estimate (log intensity, higher = more binding, comparable within an allelic series)	9.03 upbm affinity estimate (log intensity, higher = more binding, comparable within an allelic series)	9.05 upbm affinity estimate (log intensity, higher = more binding, comparable within an allelic series)	–	–	9.67 upbm affinity estimate (log intensity, higher = more binding, comparable within an allelic series)
AGCCGGCT	9.39 upbm affinity estimate (log intensity, higher = more binding, comparable within an allelic series)	9.1 upbm affinity estimate (log intensity, higher = more binding, comparable within an allelic series)	9.34 upbm affinity estimate (log intensity, higher = more binding, comparable within an allelic series)	8.96 upbm affinity estimate (log intensity, higher = more binding, comparable within an allelic series)	9.33 upbm affinity estimate (log intensity, higher = more binding, comparable within an allelic series)	9.42 upbm affinity estimate (log intensity, higher = more binding, comparable within an allelic series)	9.2 upbm affinity estimate (log intensity, higher = more binding, comparable within an allelic series)	–	9.33 upbm affinity estimate (log intensity, higher = more binding, comparable within an allelic series)	9.36 upbm affinity estimate (log intensity, higher = more binding, comparable within an allelic series)	9.35 upbm affinity estimate (log intensity, higher = more binding, comparable within an allelic series)	9.33 upbm affinity estimate (log intensity, higher = more binding, comparable within an allelic series)	9.39 upbm affinity estimate (log intensity, higher = more binding, comparable within an allelic series)	9.26 upbm affinity estimate (log intensity, higher = more binding, comparable within an allelic series)	7.78 upbm affinity estimate (log intensity, higher = more binding, comparable within an allelic series)	7.77 upbm affinity estimate (log intensity, higher = more binding, comparable within an allelic series)	–
